Assay results from PubChem BioAssay (NCATS).
Values joined by “and” are separate entries in the source; they are usually repeats but may differ in a detail not shown here. Identical values can stand only once. Results filed as inconclusive are left out. Active and inactive are the calls of the source. Unless noted, the call rests on the fitted dose curve; in most records, active means well fitted curve in the direction sought with a large enough effect; inconclusive means small, poorly fitted or top-dose-only effect, or another doubt; inactive means no such curve, though single readings can be large; an effect the other way counts as inactive or inconclusive.

Columns and labels:
CASKI = test: Primary qHTS to identify gynecologic anti-cancer compounds using libraries of approved drugs and bioactive compounds (AID 1345084); conditions: Gynecologic cancer cell panel viability, ATPlite luminescence, 48 h; series mostly up to 57.5 µM; further: nearly all actives have a fitted effect of over 55% in size; further: potency means the concentration at half of the fitted maximal effect
Outline: (§1)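 Five-point cytotoxicity, 48 h drug exposure at 37 C, 5% CO2, on cells seeded 16 h beforehand. ATP content read by ATPlite luminescence.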

Es-2 = test: as above; conditions: Gynecologic cancer cell panel viability, ATPlite luminescence, 48 h; series mostly up to 57.5 µM
Outline: as §1

OV90 = test: as above; conditions: Gynecologic cancer cell panel viability, ATPlite luminescence, 48 h; series mostly up to 57.5 µM
Outline: as §1

PA-1 = test: as above; conditions: Gynecologic cancer cell panel viability, ATPlite luminescence, 48 h; series mostly up to 57.5 µM
Outline: as §1

[1] = molecular target: Catechol O-methyltransferase (Homo sapiens) (UniProt P21964); test: Confirmatory Screen for Target Class Profiling of Small Molecule Inhibitors of Methyltransferases (AID 1745852); conditions: MTase-Glo luminescence, SAH detection, recombinant enzyme; measured here: COMT max response; stronger effect = lower value; on activity change, negative = inhibition: on the % scale 0 is the no-effect control and ±100 the full control effect
Catechol O-methyltransferase (Homo sapiens), sequence (P21964 whole entry, looked up): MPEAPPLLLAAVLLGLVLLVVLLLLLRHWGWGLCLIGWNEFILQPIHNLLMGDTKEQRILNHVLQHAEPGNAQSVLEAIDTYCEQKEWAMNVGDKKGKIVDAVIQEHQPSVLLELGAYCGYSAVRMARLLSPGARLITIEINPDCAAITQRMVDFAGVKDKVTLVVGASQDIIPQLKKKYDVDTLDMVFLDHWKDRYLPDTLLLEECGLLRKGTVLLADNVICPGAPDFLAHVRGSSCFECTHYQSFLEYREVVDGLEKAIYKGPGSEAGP

[2] = molecular target: Guanidinoacetate N-methyltransferase (Homo sapiens) (UniProt Q14353); test: as above; conditions: activity change, negative = inhibition: at 57.3 µM (top of the series) unless noted
[3] = molecular target: Nicotinamide N-methyltransferase (Homo sapiens) (UniProt P40261); test: as above; conditions: MTase-Glo luminescence, SAH detection, recombinant enzyme; measured here: NNMT max response; stronger effect = lower value
Nicotinamide N-methyltransferase (Homo sapiens), sequence (P40261 whole entry, looked up): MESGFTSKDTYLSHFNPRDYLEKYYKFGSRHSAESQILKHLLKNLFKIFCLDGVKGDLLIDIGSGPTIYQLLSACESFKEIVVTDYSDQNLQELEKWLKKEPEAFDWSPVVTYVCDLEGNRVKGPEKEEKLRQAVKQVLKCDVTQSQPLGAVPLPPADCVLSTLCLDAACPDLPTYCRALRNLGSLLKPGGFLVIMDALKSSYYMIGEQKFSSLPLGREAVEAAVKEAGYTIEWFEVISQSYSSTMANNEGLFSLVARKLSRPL

[4] = molecular target: Phenylethanolamine N-methyltransferase (Homo sapiens) (UniProt P11086); test: as above; conditions: MTase-Glo luminescence, SAH detection, recombinant enzyme; measured here: PNMT max response; stronger effect = lower value
Phenylethanolamine N-methyltransferase (Homo sapiens), sequence (P11086 whole entry, looked up): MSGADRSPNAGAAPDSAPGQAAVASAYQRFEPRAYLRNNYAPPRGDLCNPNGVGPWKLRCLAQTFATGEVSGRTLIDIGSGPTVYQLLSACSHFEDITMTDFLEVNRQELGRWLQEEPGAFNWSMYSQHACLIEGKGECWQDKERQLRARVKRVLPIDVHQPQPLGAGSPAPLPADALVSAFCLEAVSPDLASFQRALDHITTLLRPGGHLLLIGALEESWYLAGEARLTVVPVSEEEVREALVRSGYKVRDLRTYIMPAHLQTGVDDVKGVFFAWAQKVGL

CAOV3 = test: Primary qHTS to identify gynecologic anti-cancer compounds using libraries of approved drugs and bioactive compounds (AID 1345084); conditions: Gynecologic cancer cell panel viability, ATPlite luminescence, 48 h; series mostly up to 57.5 µM; further: nearly all actives have a fitted effect of over 55% in size; further: potency means the concentration at half of the fitted maximal effect
Outline: as §1

SKOV3 = test: as above; conditions: Gynecologic cancer cell panel viability, ATPlite luminescence, 48 h; series mostly up to 57.5 µM
Outline: as §1

[5] = qHTS to identify inhibitors of the type 1 interferon - major histocompatibility complex class I in skeletal muscle: primary screen against the NCATS Mechanism Interrogation Plate v5.0 (MIPE) Libary (AID 1347411); further: nearly all actives have a fitted effect of over 65% in size; further: potency means the concentration at half of the fitted maximal effect;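 on activity change, negative = inhibition: plate controls were vehicle for no effect and reference inhibitor for full effect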
Outline: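 HLA-B HiBit myoblasts, dexamethasone-free medium + 4 ng/ml IFN-b, 24 h compound, 11-pt 1:3 from 46 uM final. Readout: Nano-Glo HiBiT lytic luminescence after 10 min lysis, RT.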

[6] = molecular target: Cytochrome P450 2D6 (Homo sapiens) (UniProt P10635); test: Cytochrome P450 family 2 subfamily D member 6 (CYP2D6) small molecule antagonists: luciferase biochemical (cell-free) qHTS assay (AID 1645840; active means well fitted curve in the direction sought with a large enough effect in the repeat runs; an effect the other way counts as inactive or inconclusive; further: potency means the concentration at half of the fitted maximal effect; nearly all actives have a fitted effect of over 55% in size)
Cytochrome P450 2D6 (Homo sapiens), sequence (P10635 whole entry, looked up): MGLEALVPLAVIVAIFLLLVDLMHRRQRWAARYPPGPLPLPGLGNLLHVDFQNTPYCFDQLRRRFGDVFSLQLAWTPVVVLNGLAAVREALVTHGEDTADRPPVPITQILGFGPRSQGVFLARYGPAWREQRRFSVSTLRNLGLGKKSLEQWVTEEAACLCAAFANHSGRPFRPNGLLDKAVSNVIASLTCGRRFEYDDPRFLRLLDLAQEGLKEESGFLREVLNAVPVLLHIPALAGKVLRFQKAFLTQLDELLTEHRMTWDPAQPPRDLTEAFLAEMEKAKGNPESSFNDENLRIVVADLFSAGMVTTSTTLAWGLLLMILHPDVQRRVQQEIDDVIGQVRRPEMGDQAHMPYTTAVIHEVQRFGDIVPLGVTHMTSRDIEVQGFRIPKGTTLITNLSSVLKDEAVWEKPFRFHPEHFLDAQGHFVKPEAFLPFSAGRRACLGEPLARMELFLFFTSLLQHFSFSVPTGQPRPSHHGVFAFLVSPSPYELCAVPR
Outline: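 P450-Glo CYP2D6 system: proluciferin substrate converted by enzyme to luciferin, read by luminescence proportional to activity. Enzyme-substrate mix with compound 10 min at room temperature, then NADPH regeneration 1 h before detection reagent.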

[7] = molecular target: Luciferin 4-monooxygenase (Photinus pyralis) (UniProt P08659); test: Biochemical firefly luciferase enzyme assay for NPC (AID 624030);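 further: purified P. pyralis luciferase at 10 nM with luciferin and ATP substrate; 0% = DMSO and -100% = full luciferase inhibition by PTC124 control; nearly all actives have a fitted effect of over 70% in size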
Luciferin 4-monooxygenase (Photinus pyralis), sequence (P08659 whole entry, looked up): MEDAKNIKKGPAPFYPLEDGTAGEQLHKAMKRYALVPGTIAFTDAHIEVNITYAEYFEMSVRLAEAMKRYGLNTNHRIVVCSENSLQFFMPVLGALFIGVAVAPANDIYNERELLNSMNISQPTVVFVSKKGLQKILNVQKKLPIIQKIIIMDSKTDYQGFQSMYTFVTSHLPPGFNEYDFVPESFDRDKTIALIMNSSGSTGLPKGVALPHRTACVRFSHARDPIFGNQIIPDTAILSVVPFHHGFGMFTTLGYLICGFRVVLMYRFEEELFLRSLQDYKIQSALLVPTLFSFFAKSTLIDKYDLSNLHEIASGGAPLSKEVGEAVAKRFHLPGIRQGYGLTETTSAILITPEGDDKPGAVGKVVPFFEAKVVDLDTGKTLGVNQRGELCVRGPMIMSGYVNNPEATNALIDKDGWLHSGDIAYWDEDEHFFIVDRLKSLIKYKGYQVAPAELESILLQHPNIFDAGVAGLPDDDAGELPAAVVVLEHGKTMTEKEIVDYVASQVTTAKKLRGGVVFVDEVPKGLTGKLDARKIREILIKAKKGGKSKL
Outline: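 Counter-screen for direct inhibition of the luciferase enzyme by approved-drug library compounds, run at 10 nM enzyme in 50 mM Tris acetate (final). Luminescence was read within 5 min of enzyme-buffer addition and normalized to PTC124 versus DMSO (0%).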

[8] = qHTS Assay for Identifying Gametocytocidal Compounds (AID 743244); further: potency means the concentration at half of the fitted maximal effect;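 on max response: on the % scale 0 is the no-effect control and ±100 the full control effect; actives lower the fluorescent signal which means gametocytes are killed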; conditions: P. falciparum 3D7 stage III-V gametocytes, alamarBlue, 72 h; max response: stronger effect = lower value
Outline: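 Viability read-out was resazurin reduction (alamarBlue, 24 h) measured at Ex 525/Em 598 nm. Beforehand, late-stage (III-V) 3D7 P. falciparum gametocytes at 20,000 cells/well were incubated with compound 72 h at 37C under 5% CO2.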

astro = test: Drug repurposing screens with cells derived from glioblastoma tumor samples (AID 1345199); conditions: viability, ATP luminescence, 48 h; series mostly up to 45.9 µM; further: nearly all actives have a fitted effect of over 40% in size; further: potency means the concentration at half of the fitted maximal effect
Outline: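 Primary testing used CD133+ neurospheres from four GBM patients, seven concentrations, 48 h exposure and ATP-based viability; confirmation added three slower-growing patient lines.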

[9] = tested on: Zika virus NS2B-NS3 protease; test: Primary screen GU AMC qHTS for Zika virus inhibitors (AID 1347154);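 further: 0% = no-inhibitor control and -100% = no-enzyme control; nearly all actives have a fitted effect of over 70% in size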
Outline: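 Unlinked Zika NS2B hydrophilic domain/NS3 protease domain noncovalent complex (25 nM final) in 10 mM Tris-HCl pH 8.0, 0.01% Tween 20, with AMC peptide substrate. Fluorescence (ex 340, em 450 nm) change over 15 min, room temperature; percent inhibition fitted to 4-parameter Hill equation.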

[10] = qHTS assay to identify inhibitors of the type 1 interferon - major histocompatibility complex class I in skeletal muscle: Counter screen cell viability and HiBit confirmation (AID 1347412); conditions: iHSKM muscle cells + IFN-b, HiBiT or CellTiter-Glo, 24 h; for Potency: HiBiT; for activity change, negative = inhibition: Viability, at 45.9 µM (top of the series); further: potency means the concentration at half of the fitted maximal effect; on activity change, negative = inhibition: on the % scale 0 is the no-effect control and ±100 the full control effect; on all read-outs here: nearly all actives have a fitted effect of over 60% in size
Outline: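 After 24 h with human IFN-beta (4 ng/ml) and compound titrations (top 46 uM final, 1:3, 12 points), HLA-B HiBit myoblasts were lysed for either Nano-Glo HiBiT luminescence or CellTiter Glo viability on paired plates.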

[11] = NCATS anti-infectives library activity on HEK293 viability as a counter-qHTS vs the C. elegans viability qHTS (AID 1745854); further: on the % scale 0 is the no-effect control and ±100 the full control effect
Outline: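 CellTiter-Glo luminescence, read on a CCD imager, scored viability of HEK293 cells after 24 hr compound exposure at 37C. Library tested in several concentrations, 1:5 steps, up to 41.7 uM; digitonin served as control.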

In the case of CC[C@]1(O)C[C@H]2CN(CCC3C(=Nc4ccccc43)[C@@](C(=O)OC)(c3cc4c(cc3OC)N(C)[C@H]3[C@@](O)(C(N)=O)[C@H](O)[C@]5(CC)C=CCN6CC[C@]43[C@@H]65)C2)C1 (stereo not given in full), the Potency (CASKI) was 199 nM (active), the Potency (Es-2) was 794 nM (active) and the Potency (OV90) was 5010 nM (active). The Potency (PA-1) was 100 nM (active).
Compound CN(C)CCCCCCNC(=O)c1cccc(-c2cc(O)c3ncccc3c2)c1 has an activity [1] of -95.5%, an activity change, negative = inhibition [2] of 6.43% and an activity [3] of -1.3%. For the same compound, the activity [4] was 4.93%, the Potency (CAOV3) was “inactive” and the Potency (OV90) was “inactive”. The Potency (SKOV3) was “inactive”.
With C=C(C)C(=O)O[C@H]1[C@H]2C(=C)C(=O)O[C@@H]2C[C@@H](C)[C@@H]2O[C@@H]2C(=O)[C@](C)(O)[C@@H]1OC(C)=O the Potency (OV90) was “inactive” and the Potency (SKOV3) was 2510 nM (active).
For COC(=O)/C=C/C(=O)N(O)CCCCNCc1ccc(COC(=O)Nc2cccc3ccccc23)cc1, the Potency [5] was 13100 nM (active) and the Potency (OV90) was “inactive”.
With O=C(Nc1ncc(SCCN2CCCC2)s1)C1(c2ccc(S(=O)(=O)C3CC3)cc2)CC1C1CCCCC1 (stereo not given) the Potency [6] was 21300 nM (active), the Potency (CASKI) was “inactive” and the Potency (Es-2) was “inactive”. For the same compound, the Potency (OV90) was “inactive”.
For CCOC(=O)CN[C@@H](C(=O)N1CC[C@H]1C(=O)NCc1ccc(/C(N)=N/O)cc1)C1CCCCC1, the Potency [7] was “inactive”, the max response [8] was 9.4% (inactive) and the Potency (astro) was “inactive”.
With N#Cc1cccc(C#N)c1-c1nc2c3ccccc3c3cc(Cl)ccc3c2[nH]1 the Potency (CAOV3) was “inactive”, the Potency (CASKI) was “inactive” and the Potency (Es-2) was “inactive”. The Potency (OV90) was “inactive” and the Potency (PA-1) was “inactive”.
For CC1(C)N=C(N)N=C(N)N1c1ccc(Cl)cc1, the Potency [7] was “inactive”, the max response [8] was -2.29% (inactive) and the Potency (astro) was “inactive”.
With CCCCCCCCCCCCC/C=C/[C@@H](O)[C@H](CO)N(C)C the activity change, negative = inhibition [9] was 11% [at 6.83 µM] (inactive) and 6.76% [at 6.83 µM] (inactive).
With COc1cc(F)ccc1-c1ncnc(Nc2cccc(CS(C)(=N)=O)c2)n1 (stereo not given) the Potency [5] was 2340 nM (active), the Potency [10] was 991 nM (active) and the activity change, negative = inhibition [10] was -16.3% (inactive).
With O=C1NC(=O)/C(=C/c2ccc3nccc(-c4ccncc4)c3c2)S1 the Potency [5] was 829 nM (active) and the Potency [10] was 4970 nM (active).
With COc1c(Nc2ncc(Cl)c(N[C@H]3[C@H](C(N)=O)[C@@H]4C=C[C@@H]3C4)n2)ccc2c1CCC(N1CCOCC1)CC2 (stereo not given in full) the Potency [5] was “inactive”.
For CCN(CC)C(=O)c1cc(S(=O)(=O)Cc2ccccc2)c(N2CCC(c3ccccc3)CC2)cc1N(CC)CCN(C)C, the Potency (astro) was 12600 nM (active).
For CCOC(=O)CCC(=O)O[C@H]1[C@H](O[C@@H]2[C@@H](C)[C@H](O[C@H]3C[C@@](C)(OC)[C@@H](O)[C@H](C)O3)[C@@H](C)C(=O)O[C@H](CC)[C@@](C)(O)[C@H](O)[C@@H](C)C(=O)[C@H](C)C[C@@]2(C)O)O[C@H](C)C[C@@H]1N(C)C, the max response [8] was -6.05% (inactive) and the Potency (astro) was “inactive”.
For C/C1=C2N=C(/C=C3N=C(/C(C)=C4\[N-]C(C(CC(N)=O)C4(C)CCC(=O)NCC(C)OP(=O)([O-])OC4C(CO)OC(n5cnc6cc(C)c(C)cc65)C4O)C4(C)N=C1C(CCC(N)=O)C4(C)CC(N)=O)C(CCC(N)=O)C\3(C)C)C(CCC(N)=O)C/2(C)CC(N)=O.[CH3-].[Co+3] (stereo not given), the Potency [8] was 22400 nM (active).
In the case of CN(CC(=O)N1CCOCC1)Cc1c(Cl)cccc1NC(=O)c1ccccc1, the Potency [7] was “inactive”, the max response [8] was -0.892% (inactive) and the Potency (astro) was “inactive”.
With O=C(NOCCO)c1cc(CN2OCCCC2=O)c(F)c(F)c1Nc1ccc(I)cc1F the Potency [5] was “inactive”.
In the case of COc1cc([C@@H]2c3cc4c(cc3C(O[C@@H]3O[C@@H]5CO[C@@H](C)O[C@H]5[C@H](O)[C@H]3O)C3COC(=O)[C@@H]32)OCO4)cc(OC)c1OP(=O)(O)O (stereo not given in full), the max response [8] was 4.76% (inactive) and -12.7% (inactive).
For CC(=O)Nc1ccc(C(=O)NC(C)(C)C)cc1, the Potency [5] was “inactive”.
For CNS(=O)(=O)c1ccc2c(c1)/C(=C/c1[nH]c3c(c1CCCN1CCN(C)CC1)CCCC3)C(=O)N2, the Potency [5] was 20800 nM (active).
For C[C@@H]1N=C(N)NC(N(C)C)=N1, the Potency [5] was “inactive”.
For CC[C@@]1(O)C[C@H](O[C@H]2C[C@H](N(C)C)[C@H](O[C@H]3C[C@H](O)[C@H](O[C@H]4CCC(=O)[C@H](C)O4)[C@H](C)O3)[C@H](C)O2)c2c(cc3c(c2O)C(=O)c2c(O)cccc2C3=O)[C@H]1C(=O)OC, the Potency [8] was 112 nM (active) and the Potency (astro) was 447 nM (active).
In the case of NC(=O)c1sc(-c2ccsc2)cc1N, the Potency [9] was “inactive”.
With Cc1nc2c(O)cccc2c(=O)[nH]1 the Potency [9] was “inactive” and the outcome [11] was “inactive”.
For CCCCCCCCCCCCCCCCSCC(COC)COP(=O)([O-])OCC[N+](C)(C)C (stereo not given), the Potency [7] was “inactive”, the max response [8] was -10.5% (inactive) and the Potency (astro) was “inactive”.
For CN1C/C=C/CCOc2cccc(c2)-c2ccnc(n2)Nc2cccc(c2)C1, the Potency [5] was 165 nM (active), the Potency [10] was 111 nM (active) and the activity change, negative = inhibition [10] was -20% (inactive).
